Measured values as given in PubChem BioAssay.
Measured potencies and affinities stand elsewhere. Records with an inconclusive call do not appear. The source made the active and inactive calls.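 Rule for the calls, unless noted: active = signal drop whose fitted half-maximal concentration is at most twice the top valid dose, in every test run; inconclusive = mixed calls across runs, poor fit, or flat 30 to 70% inhibition; inactive = wrong direction, flat within 30%, or potency beyond limit.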

test: cytotoxicity in PAX8-dependent RMG-1 cells, dose response, cell-based, cherry-pick (AID 687029); details: RMG-1 viability, CellTiterGlo ATP luminescence, 96 h; series mostly up to 35 µM;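 note: cells exposed to compound for 96 hours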

| SMILES | outcome |
| --- | --- |
| CN[C@H]1CCc2cc(OC)c(OC)c(OC)c2-c2ccc(OC)c(=O)cc21 | inactive |
| CC(C)(C)C(=O)Nc1ccc(NC(=O)c2ccco2)nc1 | inactive |
| COc1ccccc1-n1cc([C@@H]2C[C@H]3CN(c4ccccc4)C(=O)[C@]34CCCN24)cn1 | inactive |
| CCN1CCN(Cc2ccc(NC(=O)c3cc(NC(=O)C(=O)c4c[nH]c5ccccc45)cc(OC)c3)cc2C(F)(F)F)CC1 | inactive |
| COc1ccc(S(=O)(=O)N2CCCCN3[C@H](CO)[C@H](c4ccc(C#CC(C)C)cc4)[C@H]3C2)cc1 | inactive |
| Cc1cccc(C)c1NS(=O)(=O)c1ccc(-c2cnc(C3CC3)o2)cc1 | inactive |
| O=c1c(Cl)c(Cl)cnn1Cc1nnc(-c2ccccc2Br)o1 | inactive |
| C=CC(=O)N=c1sc2ccccc2n1-c1ccccc1 | inactive |
| CCOCCCNC(=O)c1ccc2c(c1)N=C(CC)c1cc(Br)ccc1S2 | inactive |
| CC(C)C(=O)N1CCN(c2ccc(NC(=O)c3ccc([N+](=O)[O-])o3)cc2)CC1 | inactive |
| Cc1cc(-n2c(SCC(=O)NCCC3=CCCCC3)nc3n[nH]c(C)c3c2=N)ccc1Cl | inactive |
| COc1cc(/C=C2\COC/C(=C\c3cc(OC)c(OC)c(OC)c3)C2=O)cc(OC)c1OC | inactive |
| N#Cc1c(N)n(C2OC(CO)C(O)C2O)c2ncnc(N)c12 (stereo not given) | inactive |
| Cn1cc(C2=C(c3ccc(Cl)cc3Cl)C(=O)NC2=O)c2ccccc21 | inactive |
| COc1cc(-c2cnc3c(NC=O)cc(-c4ccc(C)cc4)cn23)cc(OC)c1OC | inactive |
| COc1ccc(S(=O)(=O)Nc2ccc3c(c2)C(=O)N([C@@H](C)CO)C[C@H](C)[C@H](CN(C)Cc2ccc(C(F)(F)F)cc2)OCCCC[C@H](C)O3)cc1 | inactive |
| CCC1(O)C(=O)OCc2c1cc1n(c2=O)Cc2cc3c(N)cccc3nc2-1 (stereo not given) | inactive |
| CCOc1ccccc1C1C2=C(COC2=O)Nc2cc3c(cc21)OCO3 (stereo not given) | inactive |
| Cc1ccc(S(=O)(=O)CCC(=O)c2ccc(F)cc2)cc1 | inactive |
| N#C[C@H]1[C@@H](c2ccc(C#Cc3ccc(F)cc3)cc2)[C@H](CO)N1C(=O)Nc1ccc(F)cc1 | inactive |

| SMILES | outcome |
| --- | --- |
| NC(=O)c1ccsc1NC(=O)c1ccc([N+](=O)[O-])o1 | inactive |
| CC(=O)NC(c1ccc2ccccc2c1)c1ccc2cccnc2c1O (stereo not given) | inactive |
| Cc1ccc2nc(C)cc(Nc3ccc([N+](=O)[O-])cc3)c2c1 | inactive |
| C[C@H]1CCCCO[C@H](CN(C)C(=O)Nc2ccc(C(F)(F)F)cc2)[C@@H](C)CN([C@@H](C)CO)C(=O)c2cc(NS(=O)(=O)c3ccc(Cl)cc3)ccc2O1 | inactive |
| N#Cc1cccc(-c2ccc(C3[C@@H]4CN(C(=O)C5CC5)C[C@H]3N4)cc2)c1 (stereo not given in full) | inactive |
| Cc1cccc(C2(c3cccc(C)c3)CC2C(=O)Nc2ccc([N+](=O)[O-])cc2O)c1 (stereo not given) | inactive |
| CN(C)CCNc1ccc(CO)c2sc3ccc(O)cc3c(=O)c12 | inactive |
| COc1cc(C2C3=C(Nc4ncnn42)c2ccccc2CC3)cc(OC)c1OC (stereo not given) | inactive |
| COc1ccccc1NS(=O)(=O)c1cccc(C(=O)N/N=C/c2ccc([N+](=O)[O-])o2)c1 | inactive |
| CC(=O)OC1CCC2(C)C(CCC3C4CC=C(C(C)=O)C4(C)OC(=O)CC32)C1 (stereo not given) | inactive |
| CC(=NNC(=S)N1CCC1)c1ccccn1 | inactive |
| Cn1nnnc1Sc1ncnc2scc(-c3cccc4c3sc3ccccc34)c12 | inactive |
| C=CCNC(=S)N/N=C(\C)c1ccccn1 | inactive |
| Cc1cc(NC(=O)c2ccc([N+](=O)[O-])o2)ccc1NC(=O)c1ccco1 | inactive |
| COc1cc(/C=N/NS(=O)(=O)c2ccc(C)cc2)ccc1OCc1cccc(C(=O)O)c1 | inactive |
| CC(=NNC(=S)N1CCN(C2CCCCCC2)CC1)c1ccccn1 | inactive |
| CS(=O)(=O)c1ncc(Cl)c(C(=O)Nc2ccc3ccccc3c2)n1 | inactive |
| CCS(=O)(=O)c1ncc(Cl)c(C(=O)Nc2ccc(S(=O)(=O)N3CCCC(C)C3)cc2)n1 (stereo not given) | inactive |
| CCC(=O)OCCNc1cc(Sc2nccn2C)c2nonc2c1[N+](=O)[O-] | inactive |
| COc1cccc2c1C(=O)c1c(O)c3c(c(O)c1C2=O)CC(O)(C(C)=O)CC3OC1CC(N(C)C)C(O)C(C)O1 (stereo not given) | inactive |

test: cytotoxicity in IOSE-T80 ovarian epithelial cells, dose response, selectivity assay for PAX8 inhibitor project, cell-based, cherry-pick (AID 687032;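 active = fitted half-maximal concentration for viability loss no higher than twice the top valid dose, in every repeat run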;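 note: cells exposed to compound for 96 h before reading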); details: CellTiterGlo ATP luminescence, 96 h; series mostly up to 35 µM

| SMILES | outcome |
| --- | --- |
| CN[C@H]1CCc2cc(OC)c(OC)c(OC)c2-c2ccc(OC)c(=O)cc21 | inactive |
| CC(C)(C)C(=O)Nc1ccc(NC(=O)c2ccco2)nc1 | inactive |
| COc1ccccc1-n1cc([C@@H]2C[C@H]3CN(c4ccccc4)C(=O)[C@]34CCCN24)cn1 | inactive |
| CCN1CCN(Cc2ccc(NC(=O)c3cc(NC(=O)C(=O)c4c[nH]c5ccccc45)cc(OC)c3)cc2C(F)(F)F)CC1 | inactive |
| COc1ccc(S(=O)(=O)N2CCCCN3[C@H](CO)[C@H](c4ccc(C#CC(C)C)cc4)[C@H]3C2)cc1 | inactive |
| Cc1cccc(C)c1NS(=O)(=O)c1ccc(-c2cnc(C3CC3)o2)cc1 | inactive |
| O=c1c(Cl)c(Cl)cnn1Cc1nnc(-c2ccccc2Br)o1 | inactive |
| C=CC(=O)N=c1sc2ccccc2n1-c1ccccc1 | inactive |
| CCOCCCNC(=O)c1ccc2c(c1)N=C(CC)c1cc(Br)ccc1S2 | inactive |
| CC(C)C(=O)N1CCN(c2ccc(NC(=O)c3ccc([N+](=O)[O-])o3)cc2)CC1 | inactive |
| Cc1cc(-n2c(SCC(=O)NCCC3=CCCCC3)nc3n[nH]c(C)c3c2=N)ccc1Cl | inactive |
| COc1cc(/C=C2\COC/C(=C\c3cc(OC)c(OC)c(OC)c3)C2=O)cc(OC)c1OC | inactive |
| N#Cc1c(N)n(C2OC(CO)C(O)C2O)c2ncnc(N)c12 (stereo not given) | inactive |
| Cn1cc(C2=C(c3ccc(Cl)cc3Cl)C(=O)NC2=O)c2ccccc21 | inactive |
| COc1cc(-c2cnc3c(NC=O)cc(-c4ccc(C)cc4)cn23)cc(OC)c1OC | inactive |
| COc1ccc(S(=O)(=O)Nc2ccc3c(c2)C(=O)N([C@@H](C)CO)C[C@H](C)[C@H](CN(C)Cc2ccc(C(F)(F)F)cc2)OCCCC[C@H](C)O3)cc1 | inactive |
| CCC1(O)C(=O)OCc2c1cc1n(c2=O)Cc2cc3c(N)cccc3nc2-1 (stereo not given) | inactive |
| CCOc1ccccc1C1C2=C(COC2=O)Nc2cc3c(cc21)OCO3 (stereo not given) | inactive |
| Cc1ccc(S(=O)(=O)CCC(=O)c2ccc(F)cc2)cc1 | inactive |
| N#C[C@H]1[C@@H](c2ccc(C#Cc3ccc(F)cc3)cc2)[C@H](CO)N1C(=O)Nc1ccc(F)cc1 | inactive |

| SMILES | outcome |
| --- | --- |
| NC(=O)c1ccsc1NC(=O)c1ccc([N+](=O)[O-])o1 | inactive |
| CC(=O)NC(c1ccc2ccccc2c1)c1ccc2cccnc2c1O (stereo not given) | inactive |
| Cc1ccc2nc(C)cc(Nc3ccc([N+](=O)[O-])cc3)c2c1 | inactive |
| C[C@H]1CCCCO[C@H](CN(C)C(=O)Nc2ccc(C(F)(F)F)cc2)[C@@H](C)CN([C@@H](C)CO)C(=O)c2cc(NS(=O)(=O)c3ccc(Cl)cc3)ccc2O1 | inactive |
| N#Cc1cccc(-c2ccc(C3[C@@H]4CN(C(=O)C5CC5)C[C@H]3N4)cc2)c1 (stereo not given in full) | inactive |
| Cc1cccc(C2(c3cccc(C)c3)CC2C(=O)Nc2ccc([N+](=O)[O-])cc2O)c1 (stereo not given) | inactive |
| CN(C)CCNc1ccc(CO)c2sc3ccc(O)cc3c(=O)c12 | inactive |
| COc1cc(C2C3=C(Nc4ncnn42)c2ccccc2CC3)cc(OC)c1OC (stereo not given) | inactive |
| COc1ccccc1NS(=O)(=O)c1cccc(C(=O)N/N=C/c2ccc([N+](=O)[O-])o2)c1 | inactive |
| CC(=O)OC1CCC2(C)C(CCC3C4CC=C(C(C)=O)C4(C)OC(=O)CC32)C1 (stereo not given) | inactive |
| CC(=NNC(=S)N1CCC1)c1ccccn1 | inactive |
| Cn1nnnc1Sc1ncnc2scc(-c3cccc4c3sc3ccccc34)c12 | inactive |
| C=CCNC(=S)N/N=C(\C)c1ccccn1 | inactive |
| Cc1cc(NC(=O)c2ccc([N+](=O)[O-])o2)ccc1NC(=O)c1ccco1 | inactive |
| COc1cc(/C=N/NS(=O)(=O)c2ccc(C)cc2)ccc1OCc1cccc(C(=O)O)c1 | inactive |
| CC(=NNC(=S)N1CCN(C2CCCCCC2)CC1)c1ccccn1 | inactive |
| CS(=O)(=O)c1ncc(Cl)c(C(=O)Nc2ccc3ccccc3c2)n1 | inactive |
| CCS(=O)(=O)c1ncc(Cl)c(C(=O)Nc2ccc(S(=O)(=O)N3CCCC(C)C3)cc2)n1 (stereo not given) | inactive |
| CCC(=O)OCCNc1cc(Sc2nccn2C)c2nonc2c1[N+](=O)[O-] | inactive |
| COc1cccc2c1C(=O)c1c(O)c3c(c(O)c1C2=O)CC(O)(C(C)=O)CC3OC1CC(N(C)C)C(O)C(C)O1 (stereo not given) | inactive |
